An excerpt weighted towards active compounds, which were near 10% of everything screened.
G9a block: blocks human histone lysine methyltransferase G9a. Q96KQ7. G9a H3K9 monomethylation, AlphaScreen, 2 h. Potency, µM (highest dose often 102 µM), most hits filed as inhibitors. 350,000 tested, 8.8% active; also: nearly all actives have a fitted effect of over 75% in size
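Readings reflect AlphaScreen signal from monomethyl-H3K9 antibody detection. HMT at 20 nM; substrate b-H3K9 500 nM; cofactor SAM 20 uM; 2 h RT reaction; compounds tested as titrations in qHTS with 15 min preincubation.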
L3MBTL1 block: L3MBTL1 (human) inhibition; AlphaScreen L3MBTL1–H3K9me1 peptide binding; Potency, µM (series often up to 57.1 µM), usual class: inhibitors; 230,000 tested, 0.66% active; also: nearly all actives have a fitted effect of over 60% in size
Target sequence (Q9Y468 whole entry, looked up): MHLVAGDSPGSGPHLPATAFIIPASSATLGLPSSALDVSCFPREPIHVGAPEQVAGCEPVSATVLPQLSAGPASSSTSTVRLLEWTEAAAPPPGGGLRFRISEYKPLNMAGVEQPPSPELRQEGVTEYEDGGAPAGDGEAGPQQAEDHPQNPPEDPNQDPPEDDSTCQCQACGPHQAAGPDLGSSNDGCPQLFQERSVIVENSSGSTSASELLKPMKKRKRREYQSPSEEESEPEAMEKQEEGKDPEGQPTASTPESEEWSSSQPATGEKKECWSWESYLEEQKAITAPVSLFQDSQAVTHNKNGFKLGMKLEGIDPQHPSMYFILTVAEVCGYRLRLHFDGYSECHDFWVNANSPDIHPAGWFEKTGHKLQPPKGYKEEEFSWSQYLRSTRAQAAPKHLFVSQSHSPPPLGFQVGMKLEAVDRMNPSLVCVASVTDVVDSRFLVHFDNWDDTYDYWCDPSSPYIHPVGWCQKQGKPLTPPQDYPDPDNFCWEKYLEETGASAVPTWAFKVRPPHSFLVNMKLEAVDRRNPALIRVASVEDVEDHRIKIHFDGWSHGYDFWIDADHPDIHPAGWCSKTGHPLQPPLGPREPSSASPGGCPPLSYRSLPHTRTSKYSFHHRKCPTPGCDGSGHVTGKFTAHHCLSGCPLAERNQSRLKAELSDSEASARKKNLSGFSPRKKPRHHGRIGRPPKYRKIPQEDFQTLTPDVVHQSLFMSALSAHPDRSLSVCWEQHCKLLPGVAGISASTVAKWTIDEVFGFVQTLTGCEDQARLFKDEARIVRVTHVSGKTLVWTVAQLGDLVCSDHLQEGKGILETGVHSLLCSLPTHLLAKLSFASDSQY
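Displacement of a biotinylated histone H3(1-15) peptide monomethylated at Lys9 (75 nM) from L3MBTL1 (50 nM) was measured by AlphaScreen after a 30 min room-temperature compound incubation; cefsulodin titration served as intraplate control.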
GLS inh: blocks human kidney-isoform glutaminase activity; Potency, µM (series often up to 45.5 µM), most hits filed as inhibitors; 410,000 tested, 0.21% active; GLS enzymatic activity, qHTS titration; O94925
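Compounds were pin-transferred onto hKGA, after which L-glutamine (1 mM solution) and a detection mix of glutamate oxidase, HRP and Amplex Red were added. Initial and 30 min RT fluorescence reads were collected.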
HP1b chromo inh: inhibitors of HP1-beta chromodomain binding to methylated histone tails | P83916 | AlphaScreen HP1-beta / biotin-H3K9me3 peptide binding | Potency, µM (top dose mostly 114 µM), actives largely listed as inhibitors | 390,000 tested, 0.56% active | AID 540317; also: nearly all actives have a fitted effect of over 70% in size
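HP1-beta protein (50 nM final) preincubated 30 min at room temperature with biotinylated H3(1-18)K9me3 peptide (50 nM) in PBS pH 7.4, 0.01% Tween-20, then compound added for 30 min. AlphaScreen streptavidin donor/nickel chelate acceptor beads (10 ug/mL final), 30 min dark, luminescence read.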
BAZ2B inh: inhibitors of human BAZ2B bromodomain; 360,000 tested, 4.4% active; AID 504333; AlphaScreen BAZ2B-H3K14Ac peptide displacement; Potency, µM (top dose mostly 114 µM), most hits filed as inhibitors; also: nearly all actives have a fitted effect of over 60% in size
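AlphaScreen displacement: compounds (up to 110uM) incubated 30 min at room temperature with a preformed 50 nM BAZ2B/50 nM biotinylated H3K14Ac peptide complex in PBS pH 7.4 with Tween-20. Donor and acceptor beads at 10 ug/mL final added, 20 min light-protected before reading.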
JMJD2A Tudor inh: blocks the human JMJD2A Tudor domain; O75164; AlphaScreen JMJD2A-Tudor / H3K4me3 peptide binding; Potency, µM (highest dose often 114 µM), hits mostly inhibitors; 390,000 tested, 4.4% active; AID 504339; also: nearly all actives have a fitted effect of over 50% in size
Of the large screens only hits and unclear results are named; the others gave an inactive call. Calls follow the shape of the dose curve; as a rule, active = well fitted curve in the direction sought with a large enough effect; inconclusive = small, poorly fitted or top-dose-only effect, or another doubt; inactive = no such curve, though single readings can be large; an effect the other way counts as inactive or inconclusive.

Cc1nc(NC(=O)c2csc3ccccc23)sc1C	G9a block 45µM
CCN(CC)c1ccc(NC(=O)c2cnn(CC)c2)cc1	G9a block 16µM, HP1b chromo inh inconclusive, BAZ2B inh 40µM, JMJD2A Tudor inh inconclusive
COc1ccc(-c2cc(C(C)=O)c(C)n2CCC(=O)NCc2ccc(F)cc2)cc1	G9a block inconclusive, BAZ2B inh 79µM (no result: L3MBTL1 block)
Nc1nnnn1CC(=O)N/N=C/c1cccs1	none
Cc1ccc(S(=O)(=O)CCc2nnc(NC(=O)CCl)s2)cc1C	G9a block 79µM
CCN(CC)c1ccc(NC(=O)C2CCN(c3nnc(-n4cccc4)s3)CC2)c(C)c1	G9a block 4µM (no result: L3MBTL1 block)
CCc1cc(C(c2ccccn2)N2CCN(C)CC2)c(NC(=O)c2ccccc2)s1 (stereo not given)	G9a block 39.8µM, JMJD2A Tudor inh inconclusive
Cc1ccccc1Nc1nnc(SCC(=O)c2c(N)n(C3CC3)c(=O)[nH]c2=O)s1	G9a block 10µM
Cc1nc(SCC(=O)Nc2ccc3[nH]c(=O)[nH]c3c2)nc(C)c1C	JMJD2A Tudor inh inconclusive (no result: G9a block, BAZ2B inh)
CCCC(NC(=S)NCC1CCCO1)C12CC3CC(CC(C3)C1)C2 (stereo not given)	G9a block 13µM, JMJD2A Tudor inh inconclusive (no result: L3MBTL1 block)
CCOC(=O)CSc1ccc(S(=O)(=O)N(CC)CC)cc1[N+](=O)[O-]	G9a block 45µM (no result: L3MBTL1 block)
O=C1CCc2cc(S(=O)(=O)NC3CCCCC3)cc3c2N1CC3	G9a block 50µM, L3MBTL1 block inconclusive
Cc1c(Cl)cccc1NC(=O)c1ccc2c(c1)nnn2C1CCCC1	none (no result: L3MBTL1 block)
Cn1cc(-c2nc3cncnc3n(C3CC3)c2=O)c2ccccc21	none (no result: L3MBTL1 block, GLS inh, HP1b chromo inh, BAZ2B inh, JMJD2A Tudor inh)
Cc1ccc(-c2nn(C)c(=O)c3ccccc23)cc1S(=O)(=O)NCCCN(C)C	none (no result: L3MBTL1 block)
OCCN(Cc1ccccc1)CC1CC2C=CC1C2 (stereo not given)	G9a block 14.1µM, BAZ2B inh inconclusive, JMJD2A Tudor inh 3.16µM (no result: L3MBTL1 block)
O=C(Cn1c(=O)n(Cc2ccco2)c(=O)c2sc3ccccc3c21)Nc1ccc(F)cc1F	none (no result: L3MBTL1 block)
COc1cc(CNCc2c(C(=O)O)c(C)n(Cc3cccc(Cl)c3)c2C)cc(OC)c1OC	none (no result: L3MBTL1 block)
CN(C1=C(N2CCCCC2)C(=O)c2ccccc2C1=O)c1ccccc1	G9a block 3.5µM, HP1b chromo inh inconclusive, BAZ2B inh 2.8µM, JMJD2A Tudor inh 4µM (no result: L3MBTL1 block)
CNC[C@H](O)[C@H](O)[C@H](O)[C@H](O)CO	none (no result: L3MBTL1 block, GLS inh, HP1b chromo inh, BAZ2B inh, JMJD2A Tudor inh)
Cc1ccc(-c2nnc(Nc3cccc(Cl)c3)c3ccccc23)cc1S(=O)(=O)NCC1CCCO1 (stereo not given)	none (no result: L3MBTL1 block)
COc1ccccc1NC(=O)N1CCN(C)CC1	G9a block 20µM, BAZ2B inh 50µM, JMJD2A Tudor inh 40µM
O=C1/C(=C\c2cc([N+](=O)[O-])ccc2O)SC(=S)N1Cc1ccc(Cl)cc1	G9a block 20µM, BAZ2B inh 25µM, JMJD2A Tudor inh 35µM (no result: L3MBTL1 block)
Cc1ccc(S(=O)(=O)c2cc(O)ccc2O)cc1C	G9a block 50µM (no result: L3MBTL1 block)
Cn1c(NCCO)nc2c1c(=O)n(Cc1cccc(F)c1)c(=O)n2C	none (no result: L3MBTL1 block)
Cc1c(NC(=S)/C=C2\N(C)c3ccccc3C2(C)C)c(=O)n(-c2ccccc2)n1C	G9a block 32µM, HP1b chromo inh inconclusive, BAZ2B inh inconclusive
Cc1noc(C)c1-c1cc(NC2CCNCC2)ncn1	none (no result: L3MBTL1 block, GLS inh, HP1b chromo inh, BAZ2B inh, JMJD2A Tudor inh)
OCCOCCOCCO	none (no result: L3MBTL1 block, HP1b chromo inh, BAZ2B inh, JMJD2A Tudor inh)
COc1cccc(OC)c1C(=O)Nc1ccccc1Sc1ccccc1	none (no result: G9a block, L3MBTL1 block, BAZ2B inh)
Cc1ccc(NC(=O)N2CCc3cc(S(=O)(=O)N4CCC(C)CC4)ccc32)cc1C	none (no result: L3MBTL1 block)
NC(=O)COc1cccc2cccnc12	G9a block 45µM (no result: L3MBTL1 block)
O=C(CN1C(=O)C2CCCCC2C1=O)Nc1ccccc1N1CCCC1 (stereo not given)	G9a block inconclusive
COc1ccc(/C=C2\Sc3ccc(C(=O)N4CCCC4)cc3N(C)C2=O)cc1OC	G9a block 45µM (no result: L3MBTL1 block)
CCCN(CCO)Cc1cccc(Cl)c1	G9a block inconclusive, HP1b chromo inh inconclusive, BAZ2B inh inconclusive, JMJD2A Tudor inh 3.5µM
Cc1cc(C)n2c(Br)c(CN3CCCC(C)C3)nc2n1 (stereo not given)	none
Nc1ccc(C(=O)Nc2ccc3c(O)cc(S(=O)(=O)O)cc3c2)cc1	GLS inh 6.3µM, JMJD2A Tudor inh 56µM (no result: G9a block, L3MBTL1 block, BAZ2B inh)
Cc1ccccc1Cn1c(SCc2ccc(C(=O)NC3CCCCC3)cc2)nc2ccncc21	G9a block inconclusive (no result: L3MBTL1 block)
